We go through 36 compounds from PubChem BioAssay (NCATS).

Values joined by “and” are separate entries in the source; they are usually repeats but may differ in a detail not shown here. Equal entries are not always repeated. Records with an inconclusive call do not appear. A call without a number means that no potency is given here. Values without a mark were called inactive. Active and inactive are the calls of the source. Calls come from the whole dose curve; as a rule, active = well fitted cell-killing curve with a large enough effect; inconclusive = small, poorly fitted or top-dose-only effect; inactive = no such curve, though single readings can be large or run the other way.
Potency is the fitted concentration of half-maximal effect.

The nature of the experiment: qHTS of pediatric cancer cell lines to identify multiple opportunities for drug repurposing: Primary screen for MG 63 (6-TG R) cells (AID 1347105). Note: nearly all actives have a fitted effect of over 50% in size. To be noted: MG 63 (6-TG R) viability, CellTiter-Glo, 48 h; series mostly up to 46 µM; activity change, negative = cytotoxic: at the top concentration. Put shortly: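 Cells seeded at 500-1,000 cells/well in growth media, rested 5 hours at 37 degrees C, 5% CO2, then dosed; MIPE compounds at 11-point (from 0.78 nM) and NPC at 8-point (from 0.59 nM) final concentrations. Viability by CellTiter-Glo luminescence after 48 hours.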
(In general: In qHTS, concentration-response curves come from the screen itself.)
Take `CCN(CC)CC#CCOC(=O)C(O)(c1ccccc1)C1CCCCC1` (stereo unspecified): the “activity change, negative = cytotoxic” value is 12.6%.
Still for that read-out and setting: for `CC1CC2C3CCC4=CC(=O)C=C[C@]4(C)[C@@]3(F)[C@@H](O)C[C@]2(C)[C@@]1(O)C(=O)CO` (stereo partly specified) the value was -0.56%.
For `C1CCC(C(CC2CCCCN2)C2CCCCC2)CC1` (stereo unspecified), the Potency was 26.6 µM (active).
On to `CCC(C)(C)c1ccc(CC(C)CN2C[C@@H](C)O[C@@H](C)C2)cc1` (stereo partly specified), for which the “activity change, negative = cytotoxic” value was -57.2%.
`Clc1ccccc1CN1CCc2sccc2C1`: the Potency entry was “inactive”.
The same measure, in the same setting: for `Cc1onc(-c2ccccc2Cl)c1C(=O)N[C@@H]1C(=O)N2[C@@H]1SC(C)(C)[C@@H]2C(=O)O` the value was “inactive”.
Turning to `CC(C)OC(=O)OCOP(=O)(CO[C@H](C)Cn1cnc2c(N)ncnc21)OCOC(=O)OC(C)C`, the Potency result is “inactive”.
As to `N[C@@H](Cc1ccc(O)c(O)c1)C(=O)O`, the “activity change, negative = cytotoxic” value is -7.16%.
On the same count and under the same terms, for `CCCCS(=N)(=O)CCC(N)C(=O)O` (stereo unspecified) the value was -23.4%.
Consider `CNS(=O)(=O)Cc1ccc2[nH]cc(CCN(C)C)c2c1`, for which the Potency entry was “inactive”.
On the same count and under the same terms, for `CC(=O)[C@H]1CC[C@H]2[C@@H]3CC=C4C[C@@H](O)CC[C@]4(C)[C@H]3CC[C@]12C` the value was “inactive”.
For `CN(C)CCc1c[nH]c2ccc(C[C@H]3COC(=O)N3)cc12`, the Potency entry was “inactive”.
Same read-out and setting: for `O=P(O)(O)C(O)(Cc1cccnc1)P(=O)(O)O` the value was “inactive”.
Turning to `Cc1ccnc2c1NC(=O)c1cccnc1N2C1CC1`, the “activity change, negative = cytotoxic” value was -17.1%.
For the compound `NC1(c2ccc(-c3nc4ccn5c(=O)[nH]nc5c4cc3-c3ccccc3)cc2)CCC1`, the Potency was 7.43 µM (active) and 13.3 µM (active).
Still for that read-out and setting: for `CC1=NN(c2ccccc2)C(=O)C1` the value was “inactive”.
Take `NC(=O)c1ccc2[nH]ccc2c1`: the “activity change, negative = cytotoxic” value was -17.8%.
As to `OC(Cn1cncn1)(Cn1cncn1)c1ccc(F)cc1F`, the Potency entry is “inactive”.
On the same count and under the same terms, for `CN1CCN(c2c(F)cc3c(=O)c(C(=O)O)cn(CCF)c3c2F)CC1` the value was “inactive”.
For `CC1=C(C(=O)O)N2C(=O)[C@@H](NC(=O)C(N)c3ccccc3)[C@H]2SC1` (stereo partly specified), the “activity change, negative = cytotoxic” value was 0.288%.
As for `NC(=O)N1c2ccccc2CC(=O)c2ccccc21`, the Potency result was “inactive”.
The same measure, in the same setting: for `O=C(N[C@H](CO)[C@H](O)c1ccc([N+](=O)[O-])cc1)C(Cl)Cl` the value was “inactive”.
Same read-out and setting: for `CCn1cc(C(=O)O)c(=O)c2cc(F)c(N3CCNCC3)cc21` the value was “inactive”; for `O=C(O)c1cccnc1`, “inactive”; for `COc1ccc2c(c1)c(CC(=O)OCC(=O)O)c(C)n2C(=O)c1ccc(Cl)cc1`, “inactive”.
Take `C[C@@H]1CN(c2c(F)c(N)c3c(=O)c(C(=O)O)cn(C4CC4)c3c2F)C[C@H](C)N1`: the Potency result is “inactive”.
Same read-out and setting: for `Cc1cccc(Nc2ccncc2S(=O)(=O)NC(=O)NC(C)C)c1` the value was “inactive”; for `CN(Cc1cc(Br)cc(Br)c1N)C1CCCCC1`, “inactive”.
Turning to `CC1=CC(=O)c2ccccc2C1=O`, the “activity change, negative = cytotoxic” value was 5.12%.
Turning to `NCCCC(O)(P(=O)(O)O)P(=O)(O)O`, the Potency result is “inactive”.
Same read-out and setting: for `COc1cc(NS(=O)(=O)c2ccc(N)cc2)nc(OC)n1` the value was “inactive”.
On to `O=S(=O)(c1cccc2cnccc12)N1CCCNCC1`, for which the Potency result is “inactive”.
The same measure, in the same setting: for `CC(C)OC(=O)C(C(=O)OC(C)C)=C1SC=CS1` the value was “inactive”.
Same read-out and setting: for `O=C(O)c1cn(C2CC2)c2cc(N3CCNCC3)c(F)cc2c1=O` the value was “inactive”; for `CO[C@@H]1[C@@H](OC(N)=O)[C@@H](O)[C@H](Oc2ccc3c(O)c(NC(=O)c4ccc(O)c(CC=C(C)C)c4)c(=O)oc3c2C)OC1(C)C`, “inactive”.
On the same count and under the same terms, for `O=C(O)CCn1c2c(c3ccccc31)C[C@H](NS(=O)(=O)c1ccc(F)cc1)CC2` the value was “inactive”.
